Source: PubChem BioAssay
14-3-3g Raf – alters human 14-3-3 gamma binding to Raf peptide; P61981; FP, 14-3-3gamma / TMR-pS259-Raf peptide binding; AID 422; 160,000 tested, 0.19% active; inhibition, % at 40 µM; in the data active means inhibition above about 30%;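 further: 0% = protein plus tracer without compound and 100% = blank with tracer alone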
* hit, by the source's call. The full list was thinned out, with hits kept by preference.

`CN1CCN(C(=O)Cc2c(C(=O)O)[nH]c3ccccc23)CC1` gave 14-3-3g Raf -6.
C=CCN1C(=O)NC(=O)C(Cc2ccc(OC)c(OC)c2)C1=O (stereo unspecified) was read as 14-3-3g Raf 0.
Screening CCCCn1c(=O)c(C(=O)NCc2ccccc2F)c(O)c2ccccc21 returned 14-3-3g Raf 2.
`O=P(Nc1ccccc1Cl)(Oc1ccccc1)Oc1ccccc1` gave 14-3-3g Raf -1.
Screening Nc1cc(C(=O)O)ccc1N1CC2CC(C1)c1cccc(=O)n1C2 (stereo unspecified) returned 14-3-3g Raf 3.
For C#CCN(C)C(C)Cc1ccccc1 (stereo unspecified) the results were 14-3-3g Raf 35*.
COc1cc(CC2C(=O)N(C)C(=O)N(C)C2=O)ccc1OCc1ccccc1 was read as 14-3-3g Raf 9.
For Nc1ccc2nonc2c1[N+](=O)[O-] the results were 14-3-3g Raf 31*.
`Cc1nc2ccc(I)cc2c(=O)n1-c1ccc(Br)cc1[N+](=O)[O-]` gave 14-3-3g Raf 0.
`C#CCN(C)[C@@H](C)Cc1ccccc1` gave 14-3-3g Raf -1.
COc1cc(OC)c(OC)cc1CC1C(=O)N(C)C(=O)N(C)C1=O was read as 14-3-3g Raf 66*.
`CCOc1ccc(-n2c(O)c(C=NCCN3CCNCC3)c(=O)[nH]c2=O)cc1` gave 14-3-3g Raf 34*.
Cc1ccc(-n2c(O)c(C=NCCN3CCOCC3)c(=O)[nH]c2=O)cc1 was read as 14-3-3g Raf 1.
O=c1c2ccccc2nc(C=Cc2ccccc2F)n1-c1ccc(I)cc1 was read as 14-3-3g Raf 6.
For CC1CC(=O)N(c2ccc(N(C)C3CCN(C)CC3)c([N+](=O)[O-])c2)C1=O (stereo unspecified) the results were 14-3-3g Raf -2.
Screening CNCCc1c[nH]c2ccccc12 returned 14-3-3g Raf 0.
`O=c1c2ccccc2nc(C=Cc2ccc(F)cc2)n1-c1ccc(Cl)cc1` gave 14-3-3g Raf 1.
For CCN(CC)C(=O)c1ccc(N2C(=O)C3C4C=CC(C4)C3C2=O)cc1 (stereo unspecified) the results were 14-3-3g Raf -6.
`O=c1[nH]c(=O)n(CCc2ccccc2)c(O)c1C=NCCN1CCNCC1` gave 14-3-3g Raf 1.
CN1C(=O)C(Cc2cccc3ccccc23)C(=O)N(C)C1=O was read as 14-3-3g Raf 6.
